Measured values as given in PubChem BioAssay (NCI).
The panel holds about 83,000 compounds, 20% with a hit somewhere; the sample as a whole holds those more often.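 Each cell line was grown in a 96-well plate and treated with one concentration of compound for 48 hours. Values below 10 were considered active.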 The source made the active and inactive calls.

How the values were obtained:
Test in all cases: NCI-60 one-dose screen, 48 h (100 = growth as untreated, 0 = no growth, -100 = all killed)
Settings in all cases: 10 µM unless noted
[1] = tested on: DU-145 prostate
[2] = tested on: K-562 leukemia
[3] = tested on: MALME-3M melanoma
[4] = tested on: MDA-MB-231 breast
[5] = tested on: RXF 393 renal
[6] = tested on: SF-268 CNS
[7] = tested on: SF-295 CNS
[8] = tested on: SF-539 CNS
[9] = tested on: UACC-257 melanoma
[10] = tested on: HCT-15 colon
[11] = tested on: HT29 colon
[12] = tested on: SNB-75 CNS
[13] = tested on: SNB-19 CNS
[14] = tested on: U251 CNS
[15] = tested on: PC-3 prostate
[16] = tested on: SK-MEL-5 melanoma
[17] = tested on: UACC-62 melanoma
[18] = tested on: SK-MEL-28 melanoma
[19] = tested on: M14 melanoma
[20] = tested on: LOX IMVI melanoma

Measured: growth

N=C(N)N=Nc1ccc(O)cc1
active: [7] 8.54% [100 µM]
inactive: [1] 80.4% [100 µM] | [2] 17% [100 µM] | [3] 85.2% [100 µM] | [4] 103% [100 µM] | [5] 20.8% [100 µM] | [6] 77.5% [100 µM] | [8] 15.2% [100 µM] | [9] 95.6% [100 µM] | [10] 45.9% [100 µM] | [11] 31.9% [100 µM] | [12] 56.3% [100 µM] | [13] 56.8% [100 µM] | [14] 40.5% [100 µM] | [15] 38.1% [100 µM] | [16] 85.9% [100 µM] | [17] 86.6% [100 µM] | [18] 104% [100 µM]

COc1cccc(-c2nn(-c3ccccc3)cc2-c2ccnc(NCCNS(=O)(=O)c3ccccc3)c2)c1
active: [2] 6.57%
inactive: [1] 57.5% | [3] 69.1% | [4] 18.4% | [5] 63.7% | [6] 50% | [7] 20.6% | [8] 57.1% | [19] 29.8% | [10] 20.3% | [11] 16.9% | [12] 67.7% | [13] 42.6% | [14] 34.8% | [15] 17.5% | [16] 17.1% | [20] 41%

Oc1ccc(CCC2CCCC(CCc3ccc(OCCF)cc3)N2)cc1 (stereo not drawn)
inactive: [1] 109% | [2] 66% | [3] 117% | [4] 88.9% | [5] 84.7% | [6] 99.1% | [7] 96.4% | [8] 104% | [19] 90.4% | [10] 88.1% | [11] 87.2% | [12] 78.7% | [13] 101% | [14] 85.8% | [15] 87.8% | [16] 90% | [20] 98.7%

CCCCCCCC(=O)SCC/C=C/[C@@H]1CC(=O)NCc2cccc(n2)CN(Cc2ccc3ccccc3c2)CC(=O)N[C@@H](C(C)C)C(=O)O1
inactive: [1] 51.4% | [2] 13.8% | [4] 27.3% | [5] 20.3% | [6] 61.1% | [8] 59.1% | [19] 28.4% | [10] 57.8% | [11] 14.5% | [12] 29.2% | [13] 48.9% | [14] 35.9% | [15] 34.8%
active: [3] 8.13% | [7] 9.4% | [16] 9.24% | [20] 5.42%

O=S(=O)(NCCNc1cc(-c2cn(-c3ccccc3)nc2-c2cccc(O)c2)ccn1)c1ccc(C(F)(F)F)cc1
active: [2] 7.03% | [4] 5.29% | [11] 4.36%
inactive: [1] 71.8% | [3] 60.2% | [5] 40.5% | [6] 50% | [7] 38.6% | [8] 60.1% | [19] 32.1% | [10] 28.5% | [12] 49.7% | [13] 54.4% | [14] 36.5% | [15] 22.6% | [16] 36.9% | [20] 23.5%

Cn1c2ccccc2c2c3c(c4c5cccnc5[nH]c4c21)C(=O)N(O)C3=O
active: [20] 2.63%
inactive: [1] 26.5% | [2] 29.8% | [3] 58.2% | [4] 68.8% | [5] 59.5% | [6] 38.2% | [7] 37.6% | [8] 16.6% | [19] 20.5% | [10] 67.4% | [11] 28.9% | [12] 61% | [13] 38.1% | [14] 21% | [15] 42.4% | [16] 12.7%

C=C1C(=O)O[C@H]2[C@H]1CC/C(Cn1cc(-c3ccc(OC)cc3)nn1)=C\CC[C@@]1(C)O[C@@H]21
active: [1] -35% | [2] -9.11% | [3] -62.3% | [4] -12.3% | [5] -63.6% | [8] -16.6% | [19] -43.9% | [10] -71.4% | [11] -82% | [20] -79.3%
inactive: [6] 12.7% | [7] 88.8% | [12] 91.4% | [13] 69.5% | [14] 23% | [15] 39.4% | [16] 41.8%

COc1cccc(-c2nn(-c3ccccc3)cc2-c2ccnc(NCCNS(=O)(=O)c3ccc(Cl)cc3)c2)c1
active: [16] -13.7%
inactive: [1] 52.7% | [2] 11.7% | [3] 50.3% | [4] 19.3% | [5] 29.8% | [6] 45.7% | [7] 21.7% | [8] 54.1% | [19] 28.6% | [10] 24.1% | [11] 11.6% | [12] 66.2% | [13] 46% | [14] 31.2% | [15] 10.6% | [20] 24.5%

COc1ccccc1CNc1nc(N)nc2[nH]c3ccc(O)cc3c12
inactive: [1] 91% | [2] 11.1% | [3] 53.6% | [4] 26.8% | [5] 78% | [6] 64.7% | [7] 49.6% | [8] 45.5% | [19] 10.5% | [10] 41% | [11] 18.9% | [12] 35.8% | [13] 59% | [14] 37.4% | [15] 65.5% | [16] 38.3% | [20] 43.2%

COc1ccc(O)c(-c2cc(-c3ccc(Cl)cc3)c(C#N)c(=O)[nH]2)c1
inactive: [1] 102% | [2] 23.5% | [3] 105% | [4] 61.2% | [5] 84.5% | [6] 85.2% | [7] 61.5% | [8] 52.4% | [19] 49.9% | [10] 66.5% | [11] 75.7% | [12] 62.7% | [13] 69.7% | [14] 46.6% | [15] 55.6% | [16] 57.7% | [20] 63.2%

CC1(C)NC2=C(C(Nc3cccnc3)N1)C(c1ccc([N+](=O)[O-])cc1)C(C(=O)c1ccc(N=[N+]=[N-])cc1)O2 (stereo not drawn)
inactive: [1] 106% | [2] 101% | [3] 99.2% | [4] 102% | [5] 112% | [6] 101% | [7] 104% | [8] 102% | [9] 104% | [10] 104% | [11] 113% | [12] 96.2% | [13] 98.7% | [15] 98.9% | [16] 102% | [17] 97.1% | [18] 103%

CCN(CC)C(=O)CCCCCn1c2ccccc2c2c3c(c4c5ccccc5[nH]c4c21)C(=O)N(O)C3=O
active: [11] -43.7% | [20] -59%
inactive: [1] 69% | [2] 40.8% | [3] 102% | [4] 42.9% | [5] 45.6% | [6] 51.6% | [7] 62.5% | [8] 39.7% | [19] 53.9% | [10] 45.9% | [12] 74.4% | [13] 47.2% | [14] 10.5% | [15] 30% | [16] 25.9%

Nc1c(C(=O)Nc2c(Cl)cccc2Cl)sc2nc3c(cc12)C(=O)CCC3
active: [8] 5.18%
inactive: [1] 41.1% | [2] 16.6% | [3] 35.2% | [4] 51.1% | [5] 23.7% | [6] 57.8% | [7] 18.8% | [19] 12.1% | [10] 35.5% | [11] 13.3% | [12] 14.1% | [13] 39.6% | [14] 26.4% | [15] 39.9% | [16] 10.4% | [20] 44.4%

COc1ccc(C2c3ccccc3NC(=O)N2C2CCN(C)CC2)c(OC)c1 (stereo not drawn)
inactive: [1] 105% | [2] 93.1% | [3] 88.1% | [4] 91.9% | [5] 97.1% | [6] 98.2% | [7] 90.6% | [8] 95.2% | [19] 85.3% | [10] 95.6% | [11] 100% | [12] 72.7% | [13] 93% | [14] 100% | [15] 94.4% | [16] 84.7% | [20] 103%

CSc1ccc(N(C)c2nc(C)nc3c2CCC3)cc1
inactive: [3] 92.8% | [4] 10% | [5] 44.7% | [6] 26.9% | [7] 14.3% | [12] 35.1% | [13] 38.1% | [14] 12.1% | [15] 20.1% | [20] 10.2%
active: [1] 9.33% | [2] 5.51% | [8] -16.1% | [19] 5.22% | [10] 7.62% | [11] -9.35% | [16] -38.2%

COC(=O)[C@]12CC[C@@H](C)[C@H](C)[C@@H]1C1=CC[C@@H]3[C@@]4(C)C[C@@H](O)OC[C@](C)(C=O)C4C(=O)C[C@@]3(C)[C@]1(C)CC2 (stereo partly drawn)
inactive: [1] 14.5% | [6] 34.9% | [12] 13.3% | [13] 27.1%
active: [2] 3.89% | [3] -8.79% | [4] -14.9% | [5] -7.01% | [7] 1.62% | [8] 7.45% | [19] 6.13% | [10] 5.82% | [11] -59.3% | [14] 0.219% | [15] 5.85% | [16] -91.3% | [20] -34.2%
